Measurements: PubChem BioAssay (EPA / NIEHS)
Records with an inconclusive call do not appear. The source made the active and inactive calls. How the source made its calls: active means hit-call score of the fitted dose curve at least 0.9, where 1 is the maximum; inconclusive means response in the unintended direction; inactive means score below 0.9.

Each compound was assayed on Cytochrome P450 2C19 (Homo sapiens) (UniProt P33261) (assay: CLD_CYP2C19_6hr: CellzDirect (CLD) Gene Expression Assay for xenobiotic metabolism (CYP2C19) at 6 hours (AID 2283678)).
Sequence of Cytochrome P450 2C19 (Homo sapiens) (P33261 whole entry, looked up): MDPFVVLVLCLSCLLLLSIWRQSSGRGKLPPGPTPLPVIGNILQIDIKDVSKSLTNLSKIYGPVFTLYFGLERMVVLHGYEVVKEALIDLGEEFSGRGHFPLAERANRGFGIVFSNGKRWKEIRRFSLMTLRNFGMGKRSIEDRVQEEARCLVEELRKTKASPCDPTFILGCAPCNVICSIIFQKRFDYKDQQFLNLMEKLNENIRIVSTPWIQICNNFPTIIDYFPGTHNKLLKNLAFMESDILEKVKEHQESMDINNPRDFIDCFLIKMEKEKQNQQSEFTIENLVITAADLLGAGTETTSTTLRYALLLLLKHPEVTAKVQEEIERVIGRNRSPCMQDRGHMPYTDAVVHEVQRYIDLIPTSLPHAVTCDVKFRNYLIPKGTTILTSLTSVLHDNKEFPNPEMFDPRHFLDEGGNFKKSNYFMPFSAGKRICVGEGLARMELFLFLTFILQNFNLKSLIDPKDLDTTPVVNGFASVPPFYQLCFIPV
Procedure: CLD_6hr is a cell-based, multiplexed-readout assay that uses hepatocyte, a human liver primary cell, with measurements taken at 6 hours after chemical dosing in a 96-well plate.CLD_CYP2C19_6hr is one of 16 assay component(s) measured or calculated from the CLD_6hr assay. It is designed to make measurements of mRNA induction, a form of inducible reporter, as detected with chemiluminescence signals by Quantitative Nuclease Protection Assay (qNPA) technology.Data from the assay component CLD_CYP2C19_6hr was analyzed at the endpoint, CLD_CYP2C19_6hr, in the positive analysis fitting direction relative to DMSO as the negative control and baseline of activity. Using a type of inducible reporter, gain-of-signal activity can be used to understand changes in the reporter gene as they relate to the gene CYP2C19. Furthermore, this assay endpoint can be referred to as a primary readout. To generalize the intended target to other relatable targets, this assay endpoint is annotated to the cyp intended target family, where subfamily is xenobiotic metabolism.
Human hepatocyte cultures were treated daily for two consecutive days with fresh dosing solutions containing appropriate concentrations of the 320 ToxCast chemicals (chemical identities were blinded to CellzDirect and other ToxCast collaborators), vehicle control (0.2% DMSO), and positive control inducers as summarized in Table 1. Due to the large number of treatment groups and chemicals examined, the ToxCast chemicals were divided into two groups (spanning two independent cultures of hepatocytes from separate donor preparations (Hu778: ToxCast plates 1 and 2; Hu776: ToxCast plates 3 and 4). Each preparation of human hepatocyte cultures was treated with respective vehicle control, medium only control, set of six positive controls/reference chemicals for the five hepatic receptor pathways, and a subset of eight of the ToxCast chemicals (indoxacarb, pyrithiobac-sodium, norflurazon, cyhalofop-butyl, methomyl, thiram, acetochlor, and propiconazole). These replicate data, coupled with internal replicates designed within the blinded ToxCast chemical library, provided additional data to evaluate interindividual differences between hepatocyte preparations and their potential impact on chemical profiles.Cell morphology and integrity were evaluated using phase-contrast microscopy as an indicator of hepatocyte cell health (Tyson & Green, 1987). Cultures for each treatment group (i.e., media, vehicle [0.2% DMSO], positive control inducers [multiple concentrations], and the ToxCast chemicals [multiple concentrations]) were observed and cell morphology was assessed relative to vehicle control cultures at each harvest time point (0, 6, 24, or 48 h). […] Images were evaluated at the conclusion of the study to assess changes in cell integrity and account for the effects of chemical exposure on uncharacteristic changes in concentration-dependent gene expression profiles. The results from these determinations of apparent cytotoxicity were annotated (yes/no) alongside the corresponding qNPA data for reference.At the conclusion of each treatment period, hepatocyte cultures (96-well) were washed with 1 volume of HBSS, lysed by addition of 25 ul ArrayPlate lysis buffer (HTG, Tucson, AZ), and 70 ul/well of Denaturation Oil, denatured by incubation at 95C for 10 min, and frozen at approximately -70C until analysis by nuclease protection assay (qNPA) (Roberts et al., 2007). For qNPA analysis, cell lysates were thawed at 50C for approximately 30 min, qNPA probes were added, and samples were incubated at 95C for 10 min to begin the detection process by denaturing the target RNA, dissociating the duplexes and secondary structure hybridization. At the conclusion of the hybridization period, S1 nuclease reagent was added to each sample to digest all nonprotected nucleotides at 50C for 60-90 min. […]

Row | SMILES | outcome | AC50
1 | Nc1nc(N)nc(NC2CC2)n1 | inactive | –
2 | CN(C)[C@@H]1C(=O)C(C(N)=O)=C(O)[C@@]2(O)C(=O)C3=C(O)c4c(O)cccc4[C@@](C)(O)[C@H]3[C@H](O)[C@@H]12 | inactive | –
3 | CCOP(=S)(OCC)SCCSCC | inactive | –
4 | CON=C(C(=O)OC)c1ccccc1CON=C(C)c1cccc(C(F)(F)F)c1 | inactive | –
5 | CCOC(=O)CC(SP(=O)(OC)OC)C(=O)OCC (stereo unspecified) | inactive | –
6 | COc1cc(OC)nc(Sc2cccc(Cl)c2C(=O)O)n1 | inactive | –
7 | CN(C)C(=O)Nc1cccc(C(F)(F)F)c1 | inactive | –
8 | CNC(=O)ON=C(C)SC | inactive | –
9 | CCCCOC(=O)[C@@H](C)Oc1ccc(Oc2ccc(C#N)cc2F)cc1 | inactive | –
10 | CC(C1CC1)C(O)(Cn1cncn1)c1ccc(Cl)cc1 (stereo unspecified) | inactive | –
11 | CCNc1nc(Cl)nc(NC(C)(C)C#N)n1 | inactive | –
12 | CC(C)N(C(=O)SCC(Cl)=C(Cl)Cl)C(C)C | inactive | –
13 | CCOP(=O)(SC(C)CC)N1CCSC1=O (stereo unspecified) | inactive | –
14 | O=[N+]([O-])c1cc(C(F)(F)F)c(Cl)c([N+](=O)[O-])c1Nc1ncc(C(F)(F)F)cc1Cl | inactive | –
15 | CCc1cnc(C2=NC(C)(C(C)C)C(=O)N2)c(C(=O)O)c1 (stereo unspecified) | inactive | –
16 | Nc1c(Cl)cc([N+](=O)[O-])cc1Cl | inactive | –
17 | CN1COCN(Cc2cnc(Cl)s2)C1=N[N+](=O)[O-] | inactive | –
18 | CC1=NNC(=O)N(/N=C/c2cccnc2)C1 | inactive | –

Row | SMILES | outcome | AC50
19 | CC(=NC#N)N(C)Cc1ccc(Cl)nc1 | inactive | –
20 | CCCCOC(=O)c1ccccc1C(=O)O | inactive | –
21 | CNc1cnn(-c2cccc(C(F)(F)F)c2)c(=O)c1Cl | inactive | –
22 | COP(=O)(NC(C)=O)SC (stereo unspecified) | inactive | –
23 | O=C(O)c1cc(Oc2ccc(C(F)(F)F)cc2Cl)ccc1[N+](=O)[O-] | inactive | –
24 | CNC(=O)ON=C(SC)C(=O)N(C)C | inactive | –
25 | CCC(=NOC/C=C/Cl)C1=C(O)CC(C2CCOCC2)CC1=O (stereo unspecified) | inactive | –
26 | CC(Oc1cccc(Cl)c1)C(=O)O (stereo unspecified) | inactive | –
27 | COP(=O)(OC)OC(Br)C(Cl)(Cl)Br (stereo unspecified) | inactive | –
28 | CCC(=O)Nc1ccc(Cl)c(Cl)c1 | inactive | –
29 | CC[C@H](C)[C@H]1O[C@]2(C=C[C@@H]1C)C[C@@H]1C[C@@H](C/C=C(\C)[C@@H](O[C@H]3C[C@H](OC)[C@@H](O[C@H]4C[C@H](OC)[C@@H](NC)[C@H](C)O4)[C@H](C)O3)[C@@H](C)/C=C/C=C3\CO[C@@H]4[C@H](O)C(C)=C[C@@H](C(=O)O1)[C@]34O)O2 | – | 32.6 µM (active)
30 | O=c1ccc(=O)[nH][nH]1 | inactive | –
31 | CC1(C(=O)Nc2ccc(O)c(Cl)c2Cl)CCCCC1 | inactive | –
32 | CCCOc1nn(C(=O)NS(=O)(=O)c2ccccc2C(=O)OC)c(=O)n1C | inactive | –
33 | CSc1nc(NC(C)C)nc(NC(C)C)n1 | inactive | –
34 | COc1cccc(C(=O)NN(C(=O)c2cc(C)cc(C)c2)C(C)(C)C)c1C | inactive | –
35 | C[N+]1(C)CCCCC1 | inactive | –
36 | CCOP(=O)(OCC)Oc1cc(C)nc(C(C)C)n1 | inactive | –
